Inconclusive results are not listed. Where a call stands in place of a potency, no number is given. Active and inactive are the calls of the source. The call rests on the fitted dose curve; tested in HEK293 reporter line.
Test: qHTS for Inhibitors of the Functional Ribonucleoprotein Complex (vRNP) of Lassa (LASV) Arenavirus: LASV Primary Screen - GLuc reporter signal (AID 1347082); further: nearly all actives have a fitted effect of over 60% in size
Conditions: LASV minigenome vRNP, Gaussia luciferase reporter; series mostly up to 57.5 µM
Potency means the concentration at half of the fitted maximal effect.

Row | SMILES | Potency
1 | Cc1ccc(-c2ncn(-c3ccc(Nc4nccc(-c5cccc(N6CCOCC6)c5)n4)cc3)n2)cn1 | inactive
2 | C[C@@H](N)C1CCC(C(=O)Nc2ccncc2)CC1 (some centres undefined) | inactive
3 | CCCCC(CC)COC(=O)c1ccc(N(C)C)cc1 (centres undefined) | inactive
4 | CC(C)(C)c1ccc(O)c(O)c1 | inactive
5 | CCOC(=O)C(=O)CCCCCCl | inactive
6 | C[C@H](CN1CCCC1)C(=O)c1ccc(C(F)(F)F)cc1 | inactive
7 | CC(C)c1ccccc1Cc1cc(C(=O)Nc2ccc(S(=O)(=O)c3ccccc3C(C)(C)C)cc2)c(O)c(O)c1O | 21.7 µM (active)
8 | CN1C(=O)CC[C@H]1c1cccnc1 | inactive
9 | NC(=O)Nc1cc(-c2cccc(F)c2)sc1C(=O)N[C@H]1CCCNC1 | 1.22 µM (active)
10 | COc1ccc2cc(CCC(C)=O)ccc2c1 | inactive
11 | CN1CCN(CCOc2cc(OC3CCOCC3)c3c(Nc4c(Cl)ccc5c4OCO5)ncnc3c2)CC1 | inactive
12 | CC(=O)OCCN1C(=O)c2c(C)nc3ccc(S(=O)(=O)N4CCOCC4)cc3c2C1=O | inactive
13 | CC(=O)Nc1ccc([C@H](C)C(=O)Nc2ncc(C(C)C)s2)cc1 | 3.06 µM (active)
14 | CN1CCN(c2c(F)cc3c(=O)c(C(=O)O)cn4c3c2OCN4C)CC1 | inactive
15 | Cc1cccc(C#Cc2ccccc2)n1 | inactive
16 | Nc1nc2ccc([N+](=O)[O-])cc2s1 | inactive
17 | CC(=O)Nc1ccc(O)cc1 | inactive
18 | COc1ccccc1-c1cccc(-c2c(O)c3cc(C#N)c(Cl)cc3[nH]c2=O)c1 | inactive
19 | COc1ccc2c(c1)CC[C@H]1[C@@H]2CC[C@]2(C)[C@@H](NCCCCCCN3C(=O)C=CC3=O)CC[C@H]12 | inactive
20 | COc1ccccc1O | inactive

Row | SMILES | Potency
21 | CN(C)c1ccc(N=NS(=O)(=O)O)cc1 | inactive
22 | COc1nc(C)cnc1NS(=O)(=O)c1cccnc1-c1ccc(-c2nnco2)cc1 | inactive
23 | Cc1ccc(S(=O)(=O)Nc2cc(Cl)ccc2C(=O)Nc2nc(-c3ccccc3)cs2)cc1 | inactive
24 | CCc1c(C)[nH]c2c1C(=O)C(CN1CCOCC1)CC2 (centres undefined) | inactive
25 | c1ccc(-c2nn3c(c2-c2ccnc4cc(OCCN5CCOCC5)ccc24)CCC3)nc1 | inactive
26 | CC(C)(C)C(=O)Oc1ccc2c(c1)nc(NC(=O)c1cccc([N+](=O)[O-])c1)n2CCCO | inactive
27 | NCCS | inactive
28 | CC(C)(C)c1cc(C(C)(C)C)c(NC(=O)c2c[nH]c3ccccc3c2=O)cc1O | inactive
29 | COc1ccccc1N1CCN(CC(O)COc2cc(OC)c(OC)c(OC)c2)CC1 (centres undefined) | inactive
30 | Cc1cc(C=c2sc3nc4ccccc4n3c2=O)c(C)n1-c1ccccc1 | inactive
31 | Cc1ccc(C(=O)Nc2cccc(C(F)(F)F)c2)cc1-c1ccc2nc(NCCN3CCOCC3)ncc2c1 | 10.9 µM (active)
32 | CC(C)(C)C(O)C(Oc1ccc(Cl)cc1)n1cncn1 (centres undefined) | inactive
33 | Fc1cc(-c2cccc3ncc(-c4cnn(C5CCNCC5)c4)nc23)cc(F)c1CN1CCOCC1 | 24.3 µM (active)
34 | CC[N+](C)(CC)CCOC(=O)C(O)(c1ccccc1)C1CCCCC1 (centres undefined) | inactive
35 | CC(C)(C)COc1ccc(-n2cc(C(=O)O)cn2)cc1C#N | inactive
36 | CCN(CC)c1ccc(C(=C2C=CC(=[N+](CC)CC)C=C2)c2cc(S(=O)(=O)O)ccc2S(=O)(=O)[O-])cc1 | inactive
37 | Cn1c2cc(S(C)=O)sc2c2cnn(Cc3cccc(N)c3)c(=O)c21 (centres undefined) | inactive
38 | Cc1c(C)c2c(c(C)c1OC(=O)c1cccnc1)CC[C@@](C)(CCC[C@H](C)CCC[C@H](C)CCCC(C)C)O2 | inactive
39 | CC(=O)Nc1sc2c(c1-c1nc3ccccc3s1)CNC2 | inactive

Reference: PubChem BioAssay (NCATS)
